The record followed here is PubChem BioAssay.

Results filed as inconclusive are left out. Calls of active or inactive are those of the source. Unless noted, no rule for the calls is given here.

The nature of assay [1]: growth inhibition, single agent or in combination, cell-based, chromothripsis tumors, cisplatin or BGB combos (AID 1671449; in the data active = inhibition above about 80%;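 also: cells exposed for 96 hours; 0% = vehicle DMSO and 100% = killing by high DMSO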). As to conditions: LFS_MB_P medulloblastoma cells.
Assay [2] can be described thus: growth inhibition, single agent and combos, cell-based, chromothripsis tumors, cisplatin or BGB combos (AID 1671450; in the data active = inhibition above about 80%;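 also: cells exposed to compound for four days; 0% = vehicle DMSO and 100% = cell killing by high DMSO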). As to conditions: HDN33 neuroblastoma cells, stronger effect = higher value.
Assay [3] in a line: growth inhibition, single agents and combos, ICB984, cell-based, cisplatin or BGB combos, synergistic combos for chromothripsis tumors (AID 1671451).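 Also: cells exposed for 96 hours before readout; 0% = vehicle DMSO and 100% = killing by high DMSO.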 As to conditions: ICB984 medulloblastoma cells, drug combinations, stronger effect = higher value.
The nature of assay [4]: growth inhibition, single agents and combos, HTB85, cell-based, BGB or cisplatin IC20 combos, synergistic combos for chromothripsis tumors (AID 1671453; in the data active = inhibition above about 80%;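 also: cells exposed for 96 hours before readout; 0% = vehicle DMSO and 100% = high DMSO killing control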). The conditions noted are these: HTB85 osteosarcoma cells, drug combinations, stronger effect = higher value.
Assay [5] in a line: growth inhibition, MDA-MB-436, cell-based, BGB or cisplatin combos, synergistic combos for chromothripsis tumors (AID 1671458).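 Also: cells exposed for 96 hours; 0% = vehicle DMSO and 100% = killing by high DMSO.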 The conditions noted are these: MDA-MB-436 breast carcinoma growth inhibition, drug combinations, stronger effect = higher value.
Assay [6] in a line: BT084 cell growth, single and combined drugs, ICGC_MB145, cisplatin and BGB IC40 combos (AID 1671461; in the data active = inhibition above about 80%;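 also: cells exposed to drugs for 96 hours; 0% = vehicle DMSO and 100% = high DMSO full killing control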). As to conditions: BT084 medulloblastoma cells, drug combinations, stronger effect = higher value.
Assay [7] is described as follows: RCMB18 cell growth, single agent and combined, cisplatin and BGB IC40 combos (AID 1671462; in the data active = inhibition above about 80%;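 also: cells exposed to compound for four days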). As to conditions: RCMB18 medulloblastoma cells, stronger effect = higher value.
A short description of assay [8]: CRL1545 cell growth, single agent and combined, cisplatin and BGB IC20 combos (AID 1671464; in the data active = inhibition above about 80%;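 also: cells exposed to compound for 96 hours before readout; 0% = vehicle DMSO and 100% = high DMSO killing control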). The conditions noted are these: CRL1545 osteosarcoma cells, stronger effect = higher value.
Assay [9] deals with ATP-dependent translocase ABCB1 (Homo sapiens) (UniProt P08183). The assay can be described thus: P-glycoprotein substrate transport blockade – cell-based (AID 377; in the data active = fluorescence slope change above about 50%). The conditions noted are these: MDR1-expressing cells, fluorescent substrate accumulation slope; stronger effect = higher value; concentration not given here.
In assay [10] the test system is Hepatitis C virus NS3 helicase. The experiment in a line: blockers of NS3h binding to ssDNA – biochemical, fluorescence polarization, LOPAC1280 library, primary screen (AID 687035; in the data active = inhibition above about 37%). The conditions noted are these: Purified HCV NS3 helicase, Cy5-dT15 ssDNA binding fluorescence polarization; stronger effect = higher value; concentration not given here. On the technique in general: Polarisation of emitted light reports the rotation of a fluorescent probe.

Assay [11] in a line: compounds altering Cy5-DNA-NS3h complex signal – biochemical, LOPAC1280, artefact control for HCV NS3 helicase inhibitor project (AID 687037). As to conditions: Cy5-DNA-NS3h complex fluorescence interference counterscreen. For orientation: A counterscreen serves to expose hits that act by an unwanted route or on another target.
Where [12] appears, read: measured here: with BGB IC20 combination, at 0.5 µM.
Where [13] appears, read: measured here: with cisplatin IC20 combination, at 0.5 µM.

Sequence of ATP-dependent translocase ABCB1 (Homo sapiens) (P08183 whole entry, looked up): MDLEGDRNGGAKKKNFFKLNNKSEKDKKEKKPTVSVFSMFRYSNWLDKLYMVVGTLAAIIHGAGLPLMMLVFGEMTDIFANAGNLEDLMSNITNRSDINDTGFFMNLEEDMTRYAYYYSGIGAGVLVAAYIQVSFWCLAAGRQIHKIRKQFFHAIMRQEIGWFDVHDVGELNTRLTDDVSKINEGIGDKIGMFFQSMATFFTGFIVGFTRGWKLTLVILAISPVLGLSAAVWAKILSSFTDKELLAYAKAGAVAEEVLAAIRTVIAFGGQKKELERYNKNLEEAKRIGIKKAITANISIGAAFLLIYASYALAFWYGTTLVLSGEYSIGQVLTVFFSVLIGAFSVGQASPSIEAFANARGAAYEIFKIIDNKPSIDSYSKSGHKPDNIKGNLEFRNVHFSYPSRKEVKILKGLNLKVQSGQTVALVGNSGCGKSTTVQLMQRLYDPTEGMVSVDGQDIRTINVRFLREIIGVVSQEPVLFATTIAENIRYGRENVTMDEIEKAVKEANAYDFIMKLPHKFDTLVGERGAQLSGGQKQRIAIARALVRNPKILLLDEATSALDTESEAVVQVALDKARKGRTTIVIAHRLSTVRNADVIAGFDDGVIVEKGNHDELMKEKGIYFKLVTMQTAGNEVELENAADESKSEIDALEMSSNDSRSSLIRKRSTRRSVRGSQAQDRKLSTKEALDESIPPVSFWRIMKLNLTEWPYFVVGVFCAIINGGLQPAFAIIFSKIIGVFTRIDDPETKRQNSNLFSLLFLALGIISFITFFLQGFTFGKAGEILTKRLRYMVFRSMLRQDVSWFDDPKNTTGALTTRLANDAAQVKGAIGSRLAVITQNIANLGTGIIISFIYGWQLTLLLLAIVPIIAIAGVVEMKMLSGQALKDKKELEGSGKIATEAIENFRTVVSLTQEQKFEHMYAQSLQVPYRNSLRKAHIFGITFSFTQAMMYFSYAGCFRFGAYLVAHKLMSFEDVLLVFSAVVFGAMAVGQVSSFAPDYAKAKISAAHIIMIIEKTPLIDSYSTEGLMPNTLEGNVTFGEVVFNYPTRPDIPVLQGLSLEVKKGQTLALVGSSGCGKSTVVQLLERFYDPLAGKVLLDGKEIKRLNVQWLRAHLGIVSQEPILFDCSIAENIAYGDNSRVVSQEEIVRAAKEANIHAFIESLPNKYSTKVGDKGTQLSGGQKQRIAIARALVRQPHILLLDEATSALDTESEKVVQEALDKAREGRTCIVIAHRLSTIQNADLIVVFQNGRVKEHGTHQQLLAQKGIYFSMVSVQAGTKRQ

As usually defined, the inhibition is the change of the read-out against control, counted positive when it falls. As to `COc1c2ccoc2cc2oc(=O)ccc12`, the inhibition was -22.9% (inactive) in [1] (at 0.5 µM, stronger effect = higher value); -15% in assay [1] (measured here: combination with BGB IC20, at 0.005 µM); -30% in assay [1] (measured here: combination with BGB IC40, at 0.005 µM); 3.17% in assay [1] (measured here: combination with BGB IC40, at 0.05 µM); -36.3% in assay [1] (measured here: combination with cisplatin, at 0.5 µM, stronger effect = higher value); -26.9% in [1] (measured here: combination with cisplatin, at 5 µM, stronger effect = higher value). In addition, the inhibition was -4.43% in assay [2] (BGB combo, at 5 µM); -1.51% (inactive) in [2] (at 0.5 µM); -17.2% in assay [2] (cisplatin combo, at 5 µM); 5% in [2] (setting [12]); 1.07% in assay [2] (setting [13]); -13.4% in assay [2] (single agent, at 5 µM). In addition, the inhibition in assay [3] (BGB IC20 combo, at 0.005 µM) is -7.99%; in [3] (BGB IC40 combo, at 0.005 µM) it was -11.7%; in [3] (BGB IC40 combo, at 0.05 µM) it was -24.6%; in assay [3] (at 0.5 µM) it was -24.1% (inactive); in [3] (cisplatin combo, at 0.05 µM), -24.6%; in assay [3] (cisplatin combo, at 0.5 µM), -26.9%. Also, the inhibition in assay [3] (cisplatin combo, at 5 µM) is -4.96%; in [3] (measured here: 5 uM single agent, at 5 µM) it was -16.8%; in assay [4] (at 0.5 µM), -23.4% (inactive); in assay [4] (measured here: with BGB IC20, at 0.5 µM), -60.7%; in assay [4] (measured here: with BGB IC20, at 5 µM) it was -19.3%; in assay [4] (measured here: with cisplatin IC20, at 0.5 µM) it was -7.94%. Besides, the inhibition in assay [4] (measured here: with cisplatin IC20, at 5 µM) is 10.7%; in [4] (single agent, at 5 µM), -6.82%; in [5] (at 0.5 µM), -22.2% (inactive); in assay [5] (measured here: BGB combination, at 0.5 µM), -22.9%; in assay [5] (measured here: BGB combination, at 5 µM), -18.9%; in assay [5] (measured here: cisplatin combination, at 0.5 µM) it was -40%. Besides, the inhibition in assay [5] (measured here: cisplatin combination, at 5 µM) is -24.1%; in [6] (at 0.5 µM), -16.4% (inactive); in [6] (cisplatin combination, at 0.5 µM), -9.55%; in [6] (cisplatin combination, at 5 µM), -48%; in [6] (measured here: BGB IC40 combination 0.05 uM, at 0.05 µM), -9.91%; in assay [6] (single agent, at 5 µM) it was -11.1%. Also, the inhibition in assay [7] (at 0.5 µM) is -11% (inactive); in [7] (cisplatin combo, at 5 µM) it was 17.9%; in assay [7] (measured here: BGB IC40 combination, at 0.05 µM) it was -6.4%; in assay [7] (measured here: combination with cisplatin, at 0.5 µM), -1.6%; in assay [7] (single agent, at 5 µM), -15.2%; in assay [8] (at 0.5 µM), -17.9% (inactive). The inhibition in [8] (setting [12]) is -18.6%; in assay [8] (setting [13]) it was -17.5%; in assay [8] (single agent, at 0.05 µM), -2.38%; in [8] (single agent, at 5 µM), 22.5%.

With `NC(N)=NCCCCN=C(N)N`, the fluorescence slope change in assay [9] is 59.6% (active). In addition, the inhibition in assay [10] is -3% (inactive). For the same molecule, in [11], the fluorescence ratio (interference) is 1 (inactive).

`O=C1OC(=O)C2C3CCC(O3)C12` (centres undefined): the inhibition in assay [10] was -2% (inactive). The fluorescence ratio (interference) in assay [11] was 1 (inactive).

For the molecule `COc1cc(S(C)=O)ccc1-c1nc2ncccc2[nH]1` (centres undefined), in assay [9], the fluorescence slope change is 5% (inactive).

`NC(N)=NC(=O)c1nc(Cl)c(N2CCCCCC2)nc1N`: the inhibition in assay [10] is -5% (inactive). The fluorescence ratio (interference) in [11] was 0.9 (inactive).

Take `CN1CCc2cccc3c2C1Cc1ccc(O)c(O)c1-3` (centres undefined): the inhibition in [10] was -6% (inactive). The fluorescence ratio (interference) in assay [11] was 1 (inactive).

For the molecule `Cc1cc(C(C)(C)CC(C)(C)C)ccc1OCCOCC[N+](C)(C)Cc1ccccc1`, the fluorescence slope change in [9] is 152% (active).

Turning to `N[C@@H](Cc1cc(I)c(Oc2ccc(O)c(I)c2)c(I)c1)C(=O)O`, in [9], the fluorescence slope change is 18.7% (inactive).

Turning to `Cn1c(=O)c2[nH]c(C3CCCC3)nc2n(C)c1=O`, the inhibition in [10] was -1% (inactive). Further, the fluorescence ratio (interference) in assay [11] was 1 (inactive).

For `CN[C@H](CC(=O)O)C(=O)O`, in assay [10], the inhibition is -2% (inactive). In [11], the fluorescence ratio (interference) was 1 (inactive).

In the case of `COC(=O)[C@H]1[C@H]2C[C@H]3c4[nH]c5ccccc5c4CCN3C[C@H]2CC[C@@H]1O`, in assay [10], the inhibition is 0% (inactive). In addition, the fluorescence ratio (interference) in assay [11] is 1 (inactive).

Consider `NCCCCN=C(N)N`, for which the fluorescence slope change in [9] is 53.1% (active). For the same molecule, the inhibition in [10] was 1% (inactive). Besides, the fluorescence ratio (interference) in assay [11] was 1 (inactive).

`COc1cc2c(cc1OC)-c1cc3ccc(OC)c(OC)c3c[n+]1CC2`: in assay [9], the fluorescence slope change was 29.3% (inactive).

On to `CN1CCc2c(c3ccccc3n2Cc2ccccc2)C1`, for which, in [9], the fluorescence slope change is 70.9% (active).

Turning to `NC(=O)CC[C@H](N)C(=O)O`, the inhibition in assay [10] is -3% (inactive). Also, the fluorescence ratio (interference) in [11] is 1 (inactive).

`NCCSSCCN`: the inhibition in [10] is -2% (inactive). In assay [11], the fluorescence ratio (interference) is 1 (inactive).

Take `CC(C(=O)O)c1ccc(N2Cc3ccccc3C2=O)cc1` (centres undefined): the fluorescence slope change in assay [9] was 85.5% (active).

Turning to `NCCCCC(=O)O`, the inhibition in [10] was -1% (inactive). Moreover, in [11], the fluorescence ratio (interference) is 0.9 (inactive).

For the molecule `CC(CN(C)C)CN1c2ccccc2Sc2ccccc21` (centres undefined), the fluorescence slope change in assay [9] is 102% (active).

Consider `NC1(C(=O)O)CC1`, for which the inhibition in [10] is -2% (inactive). In assay [11], the fluorescence ratio (interference) is 1 (inactive).

On to `Cn1c(=O)[nH]c2ncn(C)c2c1=O`, for which the inhibition in assay [10] is -3% (inactive). In [11], the fluorescence ratio (interference) is 1 (inactive).

As to `Oc1cc(O)c2c(c1)O[C@H](c1ccc(O)c(O)c1)[C@@H](O)C2`, the fluorescence slope change in assay [9] is 16.4% (inactive). Also, the inhibition in [10] is 0% (inactive). For the same molecule, the fluorescence ratio (interference) in [11] is 1 (inactive).

Regarding `O=C(O)c1cc2cc(F)ccc2[nH]1`, in assay [10], the inhibition was -2% (inactive). Also, in assay [11], the fluorescence ratio (interference) is 1 (inactive).

`NCCCCN`: the inhibition in assay [10] was -3% (inactive). For the same molecule, the fluorescence ratio (interference) in [11] was 0.9 (inactive).

`NCCCS(=O)(=O)O`: in assay [10], the inhibition was -1% (inactive). The fluorescence ratio (interference) in assay [11] is 1 (inactive).

With `CN(C)CCOC(c1ccccc1)c1ccccc1` (tested in a mixture with another compound), the fluorescence slope change in assay [9] is 130% (active).

Consider `COc1ccc([C@@H]2CC(=O)c3c(O)cc(O)cc3O2)cc1O`, for which the fluorescence slope change in assay [9] is 5.5% (inactive).

For the molecule `CCCCN1CCCCC1C(=O)Nc1c(C)cccc1C` (centres undefined), the fluorescence slope change in [9] is -6% (inactive).

In the case of `CN(C)CCC(c1ccc(Br)cc1)c1ccccn1` (centres undefined), in assay [9], the fluorescence slope change is 54.4% (active). For the same molecule, the inhibition in assay [10] is 0% (inactive). Also, the fluorescence ratio (interference) in assay [11] was 0.9 (inactive).

In the case of `CC(C(=O)O)c1cccc(Oc2ccccc2)c1` (centres undefined), in assay [9], the fluorescence slope change is 22.2% (inactive).

With `CC(C)Cn1c(=O)n(C)c(=O)c2[nH]cnc21`, the inhibition in assay [10] is -1% (inactive). Further, the fluorescence ratio (interference) in assay [11] was 0.9 (inactive).
